Screening data deposited in PubChem by several laboratories.
Only some compounds are listed: those with a hit (about 3.6% of all), similar ones and a draw of the others.
BoNT-A LC inh2: BoNT/A light chain protease inhibitors, primary screen, biochemical, flow cytometry, MLPCN library. Botulinum neurotoxin type A light chain protease (Clostridium botulinum A str. ATCC 3502). multiplex microsphere protease substrate cleavage. inhibition, % at 10 µM. actives 0.17% (n = 360,000); note: plate controls were buffer without enzyme for full effect and enzyme alone for no effect
BoNT F protease: BoNT/F light chain protease inhibitors, primary screen, biochemical, flow cytometry, MLPCN library. Botulinum neurotoxin type F light chain protease (Clostridium botulinum). inhibition, % at 10 µM. actives 0.22% (n = 360,000). Multiplex microsphere protease cleavage assay; in the data active = inhibition above about 35%, passing the limit was not always enough; inconclusive = no clear call, values can overlap the other calls; note: plate controls were buffer without enzyme for full effect and enzyme alone for no effect
Bead autofluor: counter-screen for toxin protease inhibitors: compound fluorescence; actives 3.1% (n = 360,000); AID 624483; fluorescence intensity (concentration not given with the values); compound autofluorescence counterscreen, microsphere flow cytometry; hits give high values; in the data active = fluorescence intensity above about 16000; inconclusive = no clear call, values can overlap the other calls
MazEF act: activators of E. coli MazEF toxin-antitoxin RNase, primary screen, biochemical, fluorescence, uHTS; Endoribonuclease toxin MazF (Escherichia coli (strain K12)), P0AE70; FAM/BHQ RNA-DNA oligo cleavage fluorescence, 5 h; activation, % at 20 µM; actives 0.32% (n = 350,000); in the data active = activation above about 50%
Target sequence (P0AE70 whole entry, looked up): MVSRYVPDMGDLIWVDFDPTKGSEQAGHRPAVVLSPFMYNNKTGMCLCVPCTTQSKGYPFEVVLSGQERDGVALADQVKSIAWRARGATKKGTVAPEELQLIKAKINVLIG
Anthrax LF prot: Bacillus anthracis LF protease inhibitors, primary screen, biochemical, multiplex microsphere, MLPCN library | actives 0.12% (n = 360,000) | inhibition, % at 10 µM | Lethal factor (Bacillus anthracis), P15917 | multiplex microsphere protease cleavage assay | AID 588501, 2011; note: plate controls were buffer without enzyme for full effect and enzyme alone for no effect
The depositor's hits bear a star; ? = inconclusive; nt = not tested or not shown; + = active, no number. Cut-off read from the data, not from the text of the source, unless noted: active = inhibition above about 30%; inconclusive = no clear call, values can overlap the other calls; inactive = below that.

SMILES	BoNT-A LC inh2	BoNT F protease	Bead autofluor	MazEF act	Anthrax LF prot
COC(=O)c1ccc(COc2cc(O)c3c(c2)OC(C)(C)CC3=O)cc1	0	5	2347	-12	-1
COc1cc(Br)cc(CNc2ccc(F)c([N+](=O)[O-])c2)c1O	-1	-1	4432	-2	-1
Fc1ccccc1N1CCN(C2CCCN(Cc3cccc(C(F)(F)F)c3)C2)CC1 (centres undefined)	-2	-52	4613	-1	-12
CN(C)CCNC(=O)c1ccc(Cl)s1	?	-5	17028*	7	-1
Fc1cccc(/C=N/NC(=S)Nc2ccccc2Cl)c1	0	-3	2012	-20	-3
COc1ccc(-c2cc3nc(C4CCN(C(=O)OC(C)(C)C)CC4)c(C(=O)O)cn3n2)cc1	1	4	22638*	-1	0
CCCC(=O)Nc1ccccc1NC(=O)CCC	0	6	4052	-6	-5
C=CCNC(=O)c1c(CSc2ccc(F)cc2)noc1C(=O)NCCC	0	-7	3496	-2	-2
COc1ccccc1NCC(=O)N/N=C/c1cccnc1	-3	-3	23032*	-14	-2
O=C(NCCCN1CCOCC1)c1c(F)cccc1F	?	-4	21499*	-10	-1
Cc1ccc(S(=O)(=O)N2CCCCC2)cc1NC(=O)COC(=O)Cc1cccc(C(F)(F)F)c1	0	-1	9743	3	-3
CCCn1nnc(NC(=S)NC(=O)/C=C/c2ccco2)n1	3	?	3796	3	6
COCCN(C(=O)CSc1nnc(C)n1-c1ccc(C)cc1)c1c(N)n(Cc2ccccc2)c(=O)[nH]c1=O	-50	-84	17749*	3	-12
CCCS(=O)(=O)NC(=O)C1(C)CCN(C(=O)COc2ccccc2)C1 (centres undefined)	0	2	3717	nt	6
O=S(=O)(c1ccc(F)cc1)N1CCCC(c2nc(-c3ccc(F)cc3)no2)C1 (centres undefined)	-1	-15	3995	-2	-3
CCCCSCCCNC(=O)CCCN1C(=O)c2ccccc2Sc2ncccc21	-2	-10	3394	-2	-4
Cc1ccc(C(=O)Nc2sc3c(c2C(=O)NCc2ccco2)CCCC3)cc1	-1	-34	4637	-7	-7
O=C(c1cc2cc(F)ccc2[nH]1)N1CCN(C(=O)c2ccco2)CC1	0	-6	5311	8	-2
O=C(Cn1cnc2ccccc21)NCc1ccccc1	1	2	21986*	3	-12
Brc1cccc(Cn2c(-c3cncs3)nc3ccccc32)c1	?	-2	22203*	-4	-2
NC(=O)CSc1nnnn1-c1ccc(OC(F)(F)F)cc1	?	-6	23160*	-1	-2
COc1ccc(N(CC(=O)NCCSC2CCCCC2)S(C)(=O)=O)c(OC)c1	?	-10	18476*	2	-1
CN(C)c1ccc(/C=C/c2ccc3c4ccccc4ccc3[n+]2-c2ccccc2)cc1	62*	+	1663	-10	-62
O=C(O)CC(C(=O)NC1CCCCC1)C1CCCO1 (centres undefined)	2	4	22137*	1	-1
COc1ccccc1NC(=O)CSc1nc2n[nH]c(C)c2c(=N)n1-c1ccccc1Cl	-1	-4	22575*	-41	-1
SMILES	BoNT-A LC inh2	BoNT F protease	Bead autofluor	MazEF act	Anthrax LF prot
CC(C)SCCCCOc1ccc2ccccc2c1	1	-1	21736*	-3	-2
O=C(COC(=O)CSc1ccc(F)cc1)NC1CCCCCC1	0	-6	3937	-1	0
Cc1c(C(=O)NCc2nnc(-c3ccccc3)o2)oc2c(F)cccc12	2	-1	5350	6	-4
CCCCN(C(=O)c1cccc(S(=O)(=O)N(C)c2ccc(C)cc2)c1)c1c(N)n(CCCC)c(=O)[nH]c1=O	nt	nt	nt	-7	nt
O=S(=O)(NC1CCCC1)c1ccccc1Cl	?	3	20825*	-8	0
O=C(c1cccs1)N1CCN(C2CCN(Cc3ccccc3)CC2)CC1	0	5	3609	4	3
Cc1cccc(NC(=O)CN2C(=O)NC3(CCCC3)C2=O)n1	-2	-5	5799	3	3
O=C1/C(=C\c2cccs2)N=C(c2cccs2)N1Nc1ccccc1	68*	40*	5432	-11	50*
O=C(NCc1ccccc1)c1ccc(-c2ccc(F)cc2)o1	?	-2	21149*	0	-1
CS(=O)(=O)N(CC(=O)NCCSC1CCCCC1)c1ccc2c(c1)OCO2	0	3	2114	0	1
CC(=O)/C(=C\N(C)C)Sc1ccc(C)cc1	-1	38*	3560	3	?
